Experimental data as given in publication PMC4336329 (PLoS ONE, 2015).
Among all 310,000 compounds or so, about 14,000 (4.5%) showed an effect of 50% or more. Effects have a minus sign here. Only a selection was taken, and strong results are over-represented in it overall.

Molecular target: human ether-à-go-go-related gene (hERG) potassium channel (human, UniProt Q12809)
Assay: primary screen, population patch clamp on CHO cells stably expressing hERG; higher = less effect of the substance
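Also: peak tail current of the secondary pulse compared with the same well before compound.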

Chain of human ether-à-go-go-related gene (hERG) potassium channel (Q12809 whole entry, looked up): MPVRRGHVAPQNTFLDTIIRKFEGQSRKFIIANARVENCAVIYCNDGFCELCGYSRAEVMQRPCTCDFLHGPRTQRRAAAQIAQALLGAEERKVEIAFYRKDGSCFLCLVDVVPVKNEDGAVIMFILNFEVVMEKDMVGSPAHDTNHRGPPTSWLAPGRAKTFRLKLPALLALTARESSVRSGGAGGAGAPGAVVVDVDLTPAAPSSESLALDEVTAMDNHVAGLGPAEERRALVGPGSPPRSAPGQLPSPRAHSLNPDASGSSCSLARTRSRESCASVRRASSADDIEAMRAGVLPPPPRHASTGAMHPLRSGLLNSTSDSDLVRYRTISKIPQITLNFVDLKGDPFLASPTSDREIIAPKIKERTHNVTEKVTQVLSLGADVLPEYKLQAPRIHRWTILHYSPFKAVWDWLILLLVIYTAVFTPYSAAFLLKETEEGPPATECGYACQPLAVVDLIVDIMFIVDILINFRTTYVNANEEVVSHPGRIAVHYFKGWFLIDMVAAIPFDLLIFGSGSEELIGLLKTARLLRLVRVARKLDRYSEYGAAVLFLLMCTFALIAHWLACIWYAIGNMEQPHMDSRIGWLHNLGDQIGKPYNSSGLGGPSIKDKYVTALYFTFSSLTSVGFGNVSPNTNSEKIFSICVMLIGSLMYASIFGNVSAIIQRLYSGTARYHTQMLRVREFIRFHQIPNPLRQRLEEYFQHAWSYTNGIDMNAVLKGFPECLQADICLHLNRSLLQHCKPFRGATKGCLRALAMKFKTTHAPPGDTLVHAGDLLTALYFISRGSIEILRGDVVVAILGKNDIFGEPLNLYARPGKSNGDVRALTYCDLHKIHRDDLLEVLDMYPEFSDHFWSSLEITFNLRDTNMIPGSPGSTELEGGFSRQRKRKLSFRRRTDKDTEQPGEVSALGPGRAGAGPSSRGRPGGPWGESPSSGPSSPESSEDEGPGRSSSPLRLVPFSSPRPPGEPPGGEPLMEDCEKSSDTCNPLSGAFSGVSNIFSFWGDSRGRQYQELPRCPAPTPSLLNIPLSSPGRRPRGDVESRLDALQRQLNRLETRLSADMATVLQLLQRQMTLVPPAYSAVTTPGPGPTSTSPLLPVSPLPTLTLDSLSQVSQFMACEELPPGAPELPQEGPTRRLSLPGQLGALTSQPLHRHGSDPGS

| SMILES | hERG current change (%, negative = inhibition) at 10uM [%] |
| --- | --- |
| CN(c1ccc(C(=O)N2CCCCC2)cc1)S(=O)(=O)c1cccs1 | 8.46 |
| CC(=O)c1cccc(OCC(O)CN2CC=C(c3ccccc3)CC2)c1.O=C(O)C(=O)O (stereo not drawn) | -68.9 |
| CCCc1ccc(C2=Nn3c(nnc3C(C)C)SC2)cc1 | -6.25 |
| NC(=O)NC(=O)CN1C(=O)NC(c2ccccc2)(c2ccccc2)C1=O | 4.8 |
| CC1CCC(NC(=O)CCS(=O)(=O)c2ccc3c(c2)CC(C)N3C(=O)C2CC2)CC1 (stereo not drawn) | 7.85 |
| CCc1ccc(CNC(=O)C2CCCN(c3nn4c(=O)cc(C)nc4s3)C2)cc1 (stereo not drawn) | -36.2 |
| CCOC(=O)CSC1=C(C#N)C(c2ccc(C)cc2)C(C(=O)OC)C(=O)N1 (stereo not drawn) | -4.56 |
| COc1ccc(C2(c3ccc(OC)cc3)NC(=O)N(CC(=O)Nc3ccccc3)C2=O)cc1 | 28.6 |
| COc1cc(Cl)cc(CN2CCC(CCC(=O)NC3CC3)CC2)c1OC | -20.8 |
| CNC(=O)[C@@H]1C[C@H]1[C@@H](NC(=O)OCc1ccccc1)c1ccccc1 | -48.3 |
| COc1cc(CN2CCC(Cc3ccccc3)CC2)cc(OC)c1OC.O=C(O)C(=O)O | -52.8 |
| COc1ccccc1N1CCN(CCCCOc2ccc(F)cc2)CC1.Cl | -72.8 |
| Cl.c1ccc(CNc2c3c(nc4ccccc24)CCC3)cc1 | -75.3 |
| COc1cccc(CN2C(=O)CCC2(C)C(=O)NC2CCCCC2)c1 (stereo not drawn) | 12.9 |
| O=C1C=C(O)C(n2cncn2)C(c2ccc3c(c2)OCO3)C1 (stereo not drawn) | 17.1 |
| CCc1nnc(NC(=O)CSc2ccc(-c3nc4ccc(C)cc4[nH]3)cn2)s1 | 6.54 |
| OC1(c2cccc(C(F)(F)F)c2)CCN(CCN2CCCCC2)CC1 | -3.82 |
| CC1(C)Cc2c(cnn2-c2cccc(F)c2)C(NC(=O)c2ccc(=O)[nH]n2)C1 (stereo not drawn) | -70.2 |
| COc1ccc(-c2oc3ccc(N4CCOCC4)cc3c2C#CC2(O)CCCCC2)cc1 | 17.3 |
| N=c1c(C(=O)NCc2ccc(F)cc2)cc2c(=O)n3ccccc3nc2n1CC1CCCO1 (stereo not drawn) | -77.4 |

| SMILES | hERG current change (%, negative = inhibition) at 10uM [%] |
| --- | --- |
| CC(C)(C)NC(=O)CSc1nnc(-c2ccco2)n1Cc1ccco1 | -5.83 |
| C/C=C(\C)C(=O)NCCN1C2=NC[C@@H](C)N2C[C@@H]1Cc1ccc(OC)cc1 | 0.0958 |
| CCCNC(=O)C1(CC2CC(c3ccccc3)=NO2)CCN(C(=O)C2(C)CC2)CC1 (stereo not drawn) | -17 |
| CS(=O)(=O)N(Cc1ccc(C(=O)NN=C2CCCC2)cc1)c1ccccc1 | 8.63 |
| O=C(O)CCCC(=O)N1N=C(c2c(-c3ccccc3)c3cc(Cl)ccc3[nH]c2=O)CC1c1cccs1 (stereo not drawn) | 23.2 |
| O=C(CSc1nnc(-c2cccnc2)n1-c1ccccc1)Nc1ccccc1 | -76.3 |
| CCOCCCn1c(SCC(=O)Nc2ccc(NC(C)=O)cc2)nc2ccccc2c1=O | 7.29 |
| O=c1[nH]c(C2CCN(S(=O)(=O)c3ccccc3)CC2)nc2c1nnn2Cc1c(F)cccc1Cl | -2.84 |
| Cc1cc(C(=O)NC2CCCN(Cc3ccc(Cl)cc3)C2)c(C)o1 (stereo not drawn) | -11.9 |
| CCOc1ccc(NC(=S)N(CCc2ccncc2)C(C)C)cc1 | -50.6 |
| COc1ccc(CC(=O)Nc2c(C(N)=O)oc3ccccc23)cc1OC | 11.4 |
| CNc1oc(/C=C/c2ccccc2)nc1C#N | 8.33 |
| O=C(c1ccco1)n1nc(-c2ccccc2)nc1SCc1ccccc1 | 3.93 |
| CCN(CC)CCNC(=O)CNC(=S)N(CCCN1CCOCC1)Cc1cccs1 | 15.7 |
| CC(C)Nc1nc(NC(C)(C)C)nc(Oc2ccc(=O)n(C)n2)n1 | -15.3 |
| COc1ccc(C(=O)N2CCN(c3ccc(C(C)=O)cc3F)CC2)cc1S(=O)(=O)NC1CC1 | -37.5 |
| Cc1cc(C)n(CCCN2CCC(C(=O)Nc3cccc(-c4cccc(F)c4)c3)CC2)n1 | -80.4 |
| O=C(/C=C/c1cc(Br)ccc1F)Nc1cccnc1 | 14.6 |
| COc1ccc(-c2cc3ccccc3[nH]2)cc1 | 7.8 |
| O=C(O)C(=O)O.c1ccc(CNCCc2ccc3c(c2)OCO3)nc1 | 2.74 |

| SMILES | hERG current change (%, negative = inhibition) at 10uM [%] |
| --- | --- |
| COc1ccc(NC(=O)NNC(=O)C(C)Oc2ccc3ccccc3c2)cc1 (stereo not drawn) | 8.34 |
| CN1CCN(c2oc(/C=C/c3ccccc3)nc2C#N)CC1 | -53.7 |
| O=C(CN1CCN(S(=O)(=O)c2ccccc2[N+](=O)[O-])CC1)NC(=O)NCc1ccco1 | -5.96 |
| Cc1ccc(C)c(N2CCN(CCCNC(=O)Cn3c(=O)c4cccn4c4cccnc43)CC2)c1 | -59.6 |
| COc1cccc(CN2CCN(C(=O)c3cccs3)CC2)c1OC | -4.33 |
| c1ccc(Cn2cc(CSc3ccccc3)nn2)cc1 | -11 |
| Cn1c(N2CCN(C(=O)Nc3ccc(F)cc3)CC2)nc2ccccc21 | -55.8 |
| COc1ccccc1N=Nc1c(C)noc1C | 10.6 |
| Cc1ccc(S(=O)(=O)c2c(N)n(CCCO)c3nc4ccccc4nc23)cc1 | -21.4 |
| CCOC(=O)CCNC(=O)N1CCCC(C(=O)c2ccc3c(c2)OCO3)C1 (stereo not drawn) | 2.31 |
| Cc1cccc(-n2ncc3c2CCCC3NC(=O)Cc2c(C)noc2C)c1C (stereo not drawn) | 15.9 |
| COc1ccc(CNc2ncc(-c3ccccc3)n2C)c2ccccc12.O=C(O)C(=O)O | -34.5 |
| COc1cc(CN2CCN(Cc3ccc(C)cc3)C(CCO)C2)ccc1O (stereo not drawn) | -19.6 |
| Cc1ccc(CNC(=O)NC23CC4CC(CC(C4)C2)C3)cc1 | 7.24 |
| Clc1ccc(COc2ccccn2)cc1Cl | -6.01 |
| COc1ccccc1NC(=O)C1CCN(S(=O)(=O)c2cccs2)CC1 | -7.13 |
| CCOC(=O)C1(Cc2ccccc2C(F)(F)F)CCN(C2CCN(C(C)C)CC2)CC1 | -36.6 |
| Cc1ccc(Cn2c(=N)n(CC(O)c3ccco3)c3ccccc32)cc1.Cl (stereo not drawn) | -64.5 |
| Br.O=C(CN1CCSC1=NCc1ccccc1)c1ccccc1 | -23.5 |
| O=C(O)C1CCN(C(=O)OCc2ccccc2)CC1 | 13.8 |
